{"source": "PubChem BioAssay AID1851", "about": "(National Center for Advancing Translational Sciences (NCATS), 2009)", "note": "Out of some 16,000 compounds screened, about 5,700 (36%) were called active. About 24% were inconclusive and are not listed. Some of the results follow. Unmarked numbers belong to inactive results. Calls follow the shape of the dose curve; as a rule, active = well fitted curve in the direction sought with a large enough effect; inconclusive = small, poorly fitted or top-dose-only effect, or effect the other way; inactive = no such curve, though single readings can be large or run the other way. % is scaled to controls: 0 for no effect and ±100 for the full control effect."}
{"biological_target": "Cytochrome P450 1A2 (Homo sapiens) (UniProt P05177)", "sequence (P05177 whole entry, looked up)": "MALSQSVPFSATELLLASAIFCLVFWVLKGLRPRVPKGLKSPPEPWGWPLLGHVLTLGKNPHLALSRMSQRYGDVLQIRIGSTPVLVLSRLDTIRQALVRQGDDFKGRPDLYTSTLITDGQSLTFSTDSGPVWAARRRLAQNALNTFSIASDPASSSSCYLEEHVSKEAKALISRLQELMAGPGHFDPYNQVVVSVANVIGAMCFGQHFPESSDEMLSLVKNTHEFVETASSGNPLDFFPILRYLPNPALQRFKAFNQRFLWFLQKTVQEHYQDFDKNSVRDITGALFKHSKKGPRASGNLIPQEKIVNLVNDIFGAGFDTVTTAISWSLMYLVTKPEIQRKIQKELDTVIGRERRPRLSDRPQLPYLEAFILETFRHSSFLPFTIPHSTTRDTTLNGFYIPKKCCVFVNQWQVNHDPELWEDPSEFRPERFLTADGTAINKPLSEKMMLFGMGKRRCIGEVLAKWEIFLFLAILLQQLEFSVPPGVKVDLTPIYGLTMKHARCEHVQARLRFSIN", "test": "Cytochrome panel assay with activity outcomes", "details": "recombinant CYP, pro-luciferin dealkylation, luminescence, p450-cyp1a2; series mostly up to 57.1 µM; activity, negative = inhibition: at the top concentration"}
{"smiles": "Cc1oc(-c2ccccc2F)nc1CS(=O)(=O)CC(=O)NCCCN(C)C1CCCCC1", "activity, negative = inhibition": "-6.41%"}
{"smiles": "O=C(N/N=C1/C[C@@H](O)[C@@H](O)[C@@H]2[C@H]3C(=O)N(c4ccc(F)cc4F)C(=O)[C@@H]3CC[C@@H]12)OCc1ccccc1", "activity, negative = inhibition": "-2.1% [at 11.4 µM]"}
{"smiles": "COC(=O)CSc1nnc(-c2ccccc2OC)n1-c1ccc(C)cc1", "activity, negative = inhibition": "-9.92%"}
{"smiles": "Cc1cnc(CNc2ncncc2-c2ccoc2)cn1", "AC50": "12.6 µM (active)"}
{"smiles": "CCOc1ccc2nc(N3CCCCCC3)sc2c1", "AC50": "2.82 µM (active)"}
{"smiles": "CNCCCCCCCCSc1nc(C(C)C)ccc1C(=O)c1cccs1", "AC50": "31.6 µM (active)"}
{"smiles": "O=C1CCC(c2ccccc2)=NN1c1nc2ccccc2s1", "AC50": "0.398 µM (active)"}
{"smiles": "CN(N=O)c1ccc(/C=C\\c2ccnc3ccccc23)cc1", "AC50": "0.158 µM (active)"}
{"smiles": "Cc1sc2nc(C3CC3)nc(SCC(=O)N3CC(=O)Nc4ccccc43)c2c1C", "AC50": "6.31 µM (active)"}
{"smiles": "C[C@]1(C2CCCC2)Cc2cc(OCC(=O)O)c(Cl)c(Cl)c2C1=O", "activity, negative = inhibition": "-14.8%"}
{"smiles": "Cc1ccccc1C(=O)N/N=C/c1ccncc1", "AC50": "12.6 µM (active)"}
{"smiles": "CC(=O)COC(=O)CCc1nc2ccccc2[nH]c1=O", "AC50": "6.31 µM (active)"}
{"smiles": "CN1CCc2nc(N)nc(-c3nc(N)nc4c3CN(C)CC4)c2C1", "activity, negative = inhibition": "-3.87% [at 2.29 µM]"}
{"smiles": "COCCn1c(=O)c(C)nc2cnc(Oc3ccc(OC)cc3)nc21", "AC50": "15.8 µM (active)"}
{"smiles": "Cc1ccc(Cn2cccc(NC(=O)NCc3ccccc3)c2=O)cc1", "activity, negative = inhibition": "-1.87%"}
{"smiles": "COc1ccc(N2CCN(C(=N)/C(C(C)=O)=C(\\C)O)CC2)cc1", "activity, negative = inhibition": "-6.13%"}
{"smiles": "COCCNc1ncncc1-c1c(C)noc1C", "activity, negative = inhibition": "-12.6%"}
{"smiles": "COc1ccc2[nH]cc(CCNc3ncncc3-c3ccccc3Cl)c2c1", "AC50": "0.631 µM (active)"}
{"smiles": "Cc1noc(C)c1C(=O)N1CCC2(CC1)CN(c1ccccc1)C2", "activity, negative = inhibition": "-18.7%"}
{"smiles": "C[C@@H](C(=O)Nc1ccc2ccccc2c1)[C@@H]1C[C@@]1(C)[C@@H](NC(=O)c1ccncc1Cl)c1ccccc1", "AC50": "25.1 µM (active)"}
{"smiles": "O=C(O)c1cc2c(cc1S(=O)(=O)O)[C@H]1[C@@H]([C@H]3[C@H]2[C@@]2(Cl)C(Cl)=C(Cl)[C@]3(Cl)C2(Cl)Cl)[C@]2(Cl)C(Cl)=C(Cl)[C@@]1(Cl)C2(Cl)Cl", "activity, negative = inhibition": "-14.5% [at 11.4 µM]"}
{"smiles": "CN1CCN(C(c2ccccc2)c2ccccc2)CC1", "activity, negative = inhibition": "-3.57% [at 25.6 µM]"}
{"smiles": "COc1cc2c(cc1OC)C(C(=O)N1CCOCC1)C(c1cccs1)N(C)C2=O", "note": "(centres undefined)", "activity, negative = inhibition": "1.79%"}
{"smiles": "CCCc1ccc(-c2cc(C(=O)NN3CCOCC3)c3ccccc3n2)cc1", "activity, negative = inhibition": "-12.5%"}
{"smiles": "CCOC(=O)CCN1C(=O)[C@H]2[C@H]3[C@H](O)[C@H](O)C/C(=N/OCc4ccccc4)[C@@H]3CC[C@@H]2C1=O", "activity, negative = inhibition": "4.94% [at 11.4 µM]"}
{"smiles": "CN1CCN(c2ncc3nc(-c4cccs4)c(=O)n(-c4ccccc4)c3n2)CC1", "AC50": "3.16 µM (active)"}
{"smiles": "O=C(Nc1ncc(Cc2cccc(Cl)c2)s1)c1cccs1", "AC50": "1.58 µM (active)"}
{"smiles": "NC(=O)CC(c1ccccc1)c1ccco1", "note": "(centres undefined)", "activity, negative = inhibition": "-5.54%"}
{"smiles": "Cc1ccc(-c2nnc(-c3ccc(NC(=O)c4cccs4)cc3)o2)cc1", "activity, negative = inhibition": "-23.1%"}
{"smiles": "Cc1ccc(C)c(Cn2c(C(=O)OC(C)C)cc3c2ccn3C)c1", "AC50": "12.6 µM (active)"}
{"smiles": "COc1ccc(N2C(=O)NC(NC(=O)c3ccncc3)(C(F)(F)F)C2=O)cc1", "note": "(centres undefined)", "activity, negative = inhibition": "1.96%"}
{"smiles": "Cc1ccc(S(=O)(=O)Nc2nc3ccccc3nc2N2CCc3ccccc3C2)cc1", "AC50": "22.4 µM (active)"}
{"smiles": "COc1cccc(-c2cc(C(F)(F)F)nc(N3CCCCC3)n2)c1", "AC50": "1 µM (active)"}
{"smiles": "O=C(CCCN1C(=O)c2cccc3cccc(c23)C1=O)N1CCc2ccccc2C1", "AC50": "6.31 µM (active)"}
{"smiles": "CC(=O)c1cc2c(cc1NC(=O)CCCC(=O)O)OCO2", "activity, negative = inhibition": "-28%"}
{"smiles": "O=C(O)c1ccc(NS(=O)(=O)Cc2ccccc2)cc1", "activity, negative = inhibition": "-12.1% [at 11.4 µM]"}
{"smiles": "CCN(CC)S(=O)(=O)c1cc(C(=O)Nc2ccccc2C(=O)O)ccc1OC", "AC50": "15.8 µM (active)"}
{"smiles": "Cc1ccc2c(c1)N(CC(=O)NCc1cccs1)C(=O)C(C)O2", "note": "(centres undefined)", "AC50": "5.01 µM (active)"}
{"smiles": "Cn1c(=O)c(-c2cc(F)cc(F)c2)nc2cncnc21", "AC50": "0.631 µM (active)"}
{"smiles": "CCC(C(=O)NC(C)(C)C)N(C(=O)Cn1nnc(-c2cccs2)n1)c1cnc2ccccc2c1", "note": "(centres undefined)", "activity, negative = inhibition": "-18.4%"}
{"smiles": "NC(N)=NC[C@@H]1COC2(CCCCC2)O1", "activity, negative = inhibition": "-4.71% [at 25.6 µM]"}
{"smiles": "Cc1nnc(NC(=O)c2oc3c(ccc4ccccc43)c2C)s1", "AC50": "0.2 µM (active)"}
{"smiles": "COC(=O)C1=C(C)Nc2ncnn2C1c1cccnc1", "note": "(centres undefined)", "activity, negative = inhibition": "-5.17%"}
{"smiles": "COC(=O)c1sccc1NC(=O)c1cc(-c2ccc(C)cc2C)nc2ccccc12", "activity, negative = inhibition": "-22.7%"}
{"smiles": "COc1ccc(CNc2nc(-c3ccccc3CN(C)C)nc3ccccc23)c(OC)c1", "AC50": "10 µM (active)"}
{"smiles": "C[C@@H]1/C=C\\CC(=O)OC[C@H](C)C(=O)N[C@@H](Cc2ccccc2)C(=O)OC1", "activity, negative = inhibition": "-0.511% [at 11.4 µM]"}
{"smiles": "CC(=O)OCC1=C(C(=O)O)N2C(=O)[C@@H](NC(=O)CSc3ccncc3)[C@@H]2SC1", "AC50": "inactive"}
{"smiles": "CN(C)c1ccc(-c2ccc3ncnc(N(C)C)c3c2)cc1", "AC50": "0.158 µM (active)"}
{"smiles": "FC(F)(F)c1ccccc1-c1ccc2ncnc(NC3CC3)c2c1", "AC50": "0.316 µM (active)"}
